# Laboratory results from the supplement of paper PMC6897291.
# Key:
# U-2932 [1] = assay: growth inhibition by drug plus 177Lu-lilotomab satetraxetan (1 - RLU/untreated control) (fraction); higher = stronger inhibition; details: 177Lu-lilotomab satetraxetan 1 ug/ml
# Outline: (§1)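 Plates pre-printed with the Selleck Cambridge Cancer Compound library at 10/100 nM (RIVA) or 10/1,000 nM (U-2932) received 3,000 cells/well. These cells had been washed after 18 h untreated or with a radiolabelled anti-CD37 antibody conjugate (~600 MBq/mg; 0.5 µg/ml RIVA, 1 µg/ml U-2932). Growth inhibition was obtained from RealTime-Glo luminescence in relation to untreated no-drug wells. Each daily read from day 3, taken after 1 h at 37°C, was converted as 1 − RLU/mean of 48 such wells per plate.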
# RIVA [2] = assay: as above; details: 177Lu-lilotomab satetraxetan 0.5 ug/ml
# Outline: as §1
# U-2932 [3] = assay: growth inhibition by drug alone (1 - RLU/untreated control) (fraction); higher = stronger inhibition; details: 177Lu-lilotomab satetraxetan 0 ug/ml
# Outline: as §1
# RIVA [4] = assay: as above; details: 177Lu-lilotomab satetraxetan 0 ug/ml
# Outline: as §1
structure (smiles),measurement,setting,value
CC[C@@H](C(=O)[C@@H](C)[C@@H](O)[C@H](C)[C@@H]1O[C@@H]([C@@H](CC)C(=O)O)CC[C@@H]1C)[C@H]1O[C@]2(C=C[C@@H](O)[C@]3(CC[C@@](C)([C@H]4CC[C@](O)(CC)[C@H](C)O4)O3)O2)[C@H](C)C[C@@H]1C [Salinomycin (Procoxacin)],growth inhibition by drug plus 177Lu-lilotomab satetraxetan,"U-2932 [1]; 10 nM, time (day): 3",0.0566
same,growth inhibition by drug plus 177Lu-lilotomab satetraxetan,"U-2932 [1]; 10 nM, time (day): 4",0.111
same,growth inhibition by drug plus 177Lu-lilotomab satetraxetan,"U-2932 [1]; 10 nM, time (day): 5",0.126
same,growth inhibition by drug plus 177Lu-lilotomab satetraxetan,"U-2932 [1]; 10 nM, time (day): 6",0.245
same,growth inhibition by drug plus 177Lu-lilotomab satetraxetan,"U-2932 [1]; 1000 nM, time (day): 3",0.381
same,growth inhibition by drug plus 177Lu-lilotomab satetraxetan,"U-2932 [1]; 1000 nM, time (day): 4",0.516
same,growth inhibition by drug plus 177Lu-lilotomab satetraxetan,"U-2932 [1]; 1000 nM, time (day): 5",0.607
same,growth inhibition by drug plus 177Lu-lilotomab satetraxetan,"U-2932 [1]; 1000 nM, time (day): 6",0.75
CN(C)CCN(C)CCc1ccc(Cl)c(Cl)c1,growth inhibition by drug plus 177Lu-lilotomab satetraxetan,"U-2932 [1]; 10 nM, time (day): 3",-0.0419
same,growth inhibition by drug plus 177Lu-lilotomab satetraxetan,"U-2932 [1]; 10 nM, time (day): 4",-0.0108
same,growth inhibition by drug plus 177Lu-lilotomab satetraxetan,"U-2932 [1]; 10 nM, time (day): 5",-0.00129
same,growth inhibition by drug plus 177Lu-lilotomab satetraxetan,"U-2932 [1]; 10 nM, time (day): 6",0.0756
same,growth inhibition by drug plus 177Lu-lilotomab satetraxetan,"U-2932 [1]; 1000 nM, time (day): 3",-0.131
same,growth inhibition by drug plus 177Lu-lilotomab satetraxetan,"U-2932 [1]; 1000 nM, time (day): 4",-0.0418
same,growth inhibition by drug plus 177Lu-lilotomab satetraxetan,"U-2932 [1]; 1000 nM, time (day): 5",-0.0272
same,growth inhibition by drug plus 177Lu-lilotomab satetraxetan,"U-2932 [1]; 1000 nM, time (day): 6",-0.0418
O=C(O)c1nn(Cc2ccc(Cl)cc2Cl)c2ccccc12 [Lonidamine],growth inhibition by drug plus 177Lu-lilotomab satetraxetan,"U-2932 [1]; 10 nM, time (day): 3",0.0325
same,growth inhibition by drug plus 177Lu-lilotomab satetraxetan,"U-2932 [1]; 10 nM, time (day): 4",0.0863
same,growth inhibition by drug plus 177Lu-lilotomab satetraxetan,"U-2932 [1]; 10 nM, time (day): 5",0.132
same,growth inhibition by drug plus 177Lu-lilotomab satetraxetan,"U-2932 [1]; 10 nM, time (day): 6",0.173
same,growth inhibition by drug plus 177Lu-lilotomab satetraxetan,"U-2932 [1]; 1000 nM, time (day): 3",0.0882
same,growth inhibition by drug plus 177Lu-lilotomab satetraxetan,"U-2932 [1]; 1000 nM, time (day): 4",0.147
same,growth inhibition by drug plus 177Lu-lilotomab satetraxetan,"U-2932 [1]; 1000 nM, time (day): 5",0.167
same,growth inhibition by drug plus 177Lu-lilotomab satetraxetan,"U-2932 [1]; 1000 nM, time (day): 6",0.244
Cc1cc2c(C(C)C)c(O)c(O)c(C=O)c2c(O)c1-c1c(C)cc2c(C(C)C)c(O)c(O)c(C=O)c2c1O [Gossypol],growth inhibition by drug plus 177Lu-lilotomab satetraxetan,"U-2932 [1]; 10 nM, time (day): 3",-0.115
same,growth inhibition by drug plus 177Lu-lilotomab satetraxetan,"U-2932 [1]; 10 nM, time (day): 4",-0.0678
same,growth inhibition by drug plus 177Lu-lilotomab satetraxetan,"U-2932 [1]; 10 nM, time (day): 5",-0.0445
same,growth inhibition by drug plus 177Lu-lilotomab satetraxetan,"U-2932 [1]; 10 nM, time (day): 6",0.0445
same,growth inhibition by drug plus 177Lu-lilotomab satetraxetan,"U-2932 [1]; 1000 nM, time (day): 3",-0.0917
same,growth inhibition by drug plus 177Lu-lilotomab satetraxetan,"U-2932 [1]; 1000 nM, time (day): 4",-0.0427
same,growth inhibition by drug plus 177Lu-lilotomab satetraxetan,"U-2932 [1]; 1000 nM, time (day): 5",-0.011
same,growth inhibition by drug plus 177Lu-lilotomab satetraxetan,"U-2932 [1]; 1000 nM, time (day): 6",0.0745
same,growth inhibition by drug plus 177Lu-lilotomab satetraxetan,"RIVA [2]; 10 nM, time (day): 3",0.354
same,growth inhibition by drug plus 177Lu-lilotomab satetraxetan,"RIVA [2]; 10 nM, time (day): 4",0.475
same,growth inhibition by drug plus 177Lu-lilotomab satetraxetan,"RIVA [2]; 10 nM, time (day): 5",0.501
same,growth inhibition by drug plus 177Lu-lilotomab satetraxetan,"RIVA [2]; 10 nM, time (day): 6",0.51
same,growth inhibition by drug plus 177Lu-lilotomab satetraxetan,"RIVA [2]; 100 nM, time (day): 3",0.233
same,growth inhibition by drug plus 177Lu-lilotomab satetraxetan,"RIVA [2]; 100 nM, time (day): 4",0.353
same,growth inhibition by drug plus 177Lu-lilotomab satetraxetan,"RIVA [2]; 100 nM, time (day): 5",0.38
same,growth inhibition by drug plus 177Lu-lilotomab satetraxetan,"RIVA [2]; 100 nM, time (day): 6",0.364
C=C1C[C@@H]2[C@H](CC[C@]3(C)C(=O)CC[C@@H]23)[C@@]2(C)C=CC(=O)C=C12 [Exemestane],growth inhibition by drug alone,"U-2932 [3]; 10 nM, time (day): 3",0.0753
same,growth inhibition by drug alone,"U-2932 [3]; 10 nM, time (day): 4",0.00319
same,growth inhibition by drug alone,"U-2932 [3]; 10 nM, time (day): 5",-0.0809
same,growth inhibition by drug alone,"U-2932 [3]; 10 nM, time (day): 6",-0.0708
same,growth inhibition by drug alone,"U-2932 [3]; 1000 nM, time (day): 3",-0.0344
same,growth inhibition by drug alone,"U-2932 [3]; 1000 nM, time (day): 4",-0.0359
same,growth inhibition by drug alone,"U-2932 [3]; 1000 nM, time (day): 5",-0.1
same,growth inhibition by drug alone,"U-2932 [3]; 1000 nM, time (day): 6",0.0186
same,growth inhibition by drug alone,"RIVA [4]; 10 nM, time (day): 3",0.0187
same,growth inhibition by drug alone,"RIVA [4]; 10 nM, time (day): 4",0.00346
same,growth inhibition by drug alone,"RIVA [4]; 10 nM, time (day): 5",-0.0171
same,growth inhibition by drug alone,"RIVA [4]; 10 nM, time (day): 6",-0.272
same,growth inhibition by drug alone,"RIVA [4]; 100 nM, time (day): 3",-0.247
same,growth inhibition by drug alone,"RIVA [4]; 100 nM, time (day): 4",-0.223
same,growth inhibition by drug alone,"RIVA [4]; 100 nM, time (day): 5",-0.21
same,growth inhibition by drug alone,"RIVA [4]; 100 nM, time (day): 6",-0.228
same,growth inhibition by drug plus 177Lu-lilotomab satetraxetan,"U-2932 [1]; 10 nM, time (day): 3",0.052
same,growth inhibition by drug plus 177Lu-lilotomab satetraxetan,"U-2932 [1]; 10 nM, time (day): 4",0.106
same,growth inhibition by drug plus 177Lu-lilotomab satetraxetan,"U-2932 [1]; 10 nM, time (day): 5",0.138
same,growth inhibition by drug plus 177Lu-lilotomab satetraxetan,"U-2932 [1]; 10 nM, time (day): 6",0.169
same,growth inhibition by drug plus 177Lu-lilotomab satetraxetan,"U-2932 [1]; 1000 nM, time (day): 3",-0.0113
same,growth inhibition by drug plus 177Lu-lilotomab satetraxetan,"U-2932 [1]; 1000 nM, time (day): 4",0.0549
same,growth inhibition by drug plus 177Lu-lilotomab satetraxetan,"U-2932 [1]; 1000 nM, time (day): 5",0.0989
same,growth inhibition by drug plus 177Lu-lilotomab satetraxetan,"U-2932 [1]; 1000 nM, time (day): 6",0.179
CC(=O)Nc1ccc(OC[C@](C)(O)C(=O)Nc2ccc([N+](=O)[O-])c(C(F)(F)F)c2)cc1 [Andarine (GTX-007)],growth inhibition by drug plus 177Lu-lilotomab satetraxetan,"U-2932 [1]; 10 nM, time (day): 3",0.0713
same,growth inhibition by drug plus 177Lu-lilotomab satetraxetan,"U-2932 [1]; 10 nM, time (day): 4",0.12
same,growth inhibition by drug plus 177Lu-lilotomab satetraxetan,"U-2932 [1]; 10 nM, time (day): 5",0.151
same,growth inhibition by drug plus 177Lu-lilotomab satetraxetan,"U-2932 [1]; 10 nM, time (day): 6",0.162
same,growth inhibition by drug plus 177Lu-lilotomab satetraxetan,"U-2932 [1]; 1000 nM, time (day): 3",-0.0087
same,growth inhibition by drug plus 177Lu-lilotomab satetraxetan,"U-2932 [1]; 1000 nM, time (day): 4",0.0374
same,growth inhibition by drug plus 177Lu-lilotomab satetraxetan,"U-2932 [1]; 1000 nM, time (day): 5",0.0839
same,growth inhibition by drug plus 177Lu-lilotomab satetraxetan,"U-2932 [1]; 1000 nM, time (day): 6",0.127
N.N.[Cl][Pt][Cl] [Cisplatin],growth inhibition by drug alone,"RIVA [4]; 10 nM, time (day): 3",-0.00407
same,growth inhibition by drug alone,"RIVA [4]; 10 nM, time (day): 4",-0.0943
same,growth inhibition by drug alone,"RIVA [4]; 10 nM, time (day): 5",-0.0938
same,growth inhibition by drug alone,"RIVA [4]; 10 nM, time (day): 6",-0.114
same,growth inhibition by drug alone,"RIVA [4]; 100 nM, time (day): 3",0.0654
same,growth inhibition by drug alone,"RIVA [4]; 100 nM, time (day): 4",-0.0804
same,growth inhibition by drug alone,"RIVA [4]; 100 nM, time (day): 5",-0.0914
same,growth inhibition by drug alone,"RIVA [4]; 100 nM, time (day): 6",-0.104
same,growth inhibition by drug plus 177Lu-lilotomab satetraxetan,"U-2932 [1]; 10 nM, time (day): 3",0.000302
same,growth inhibition by drug plus 177Lu-lilotomab satetraxetan,"U-2932 [1]; 10 nM, time (day): 4",0.0521
same,growth inhibition by drug plus 177Lu-lilotomab satetraxetan,"U-2932 [1]; 10 nM, time (day): 5",0.0625
same,growth inhibition by drug plus 177Lu-lilotomab satetraxetan,"U-2932 [1]; 10 nM, time (day): 6",0.172
same,growth inhibition by drug plus 177Lu-lilotomab satetraxetan,"U-2932 [1]; 1000 nM, time (day): 3",-0.00976
same,growth inhibition by drug plus 177Lu-lilotomab satetraxetan,"U-2932 [1]; 1000 nM, time (day): 4",0.0376
same,growth inhibition by drug plus 177Lu-lilotomab satetraxetan,"U-2932 [1]; 1000 nM, time (day): 5",0.065
same,growth inhibition by drug plus 177Lu-lilotomab satetraxetan,"U-2932 [1]; 1000 nM, time (day): 6",0.206
